# Source: the supplement of paper PMC12636033
# ± gives the standard deviation of the averaged measurements. The full ranking holds about 33,000 sequences; the median of “E-score (rank enrichment, -0.5 to 0.5)” is about -0.0075, and the highest 2% start at about 0.23. This excerpt belongs to a sample that is enriched for the highest values.
# Test system: WT Max(13-93) synthetic (M65Nle)
# Assay: PBM 8-mer E-score (E-score (rank enrichment, -0.5 to 0.5)); higher = stronger preferential binding
# Procedure: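 Protein binding microarray (universal PBM chip covering all 10-mers in fixed probe flanks) with chemically synthesized human Max(13-93) bHLH-LZ analogs (not full-length Max) bearing noncanonical residues (hArg, Tha, Aib, Nle at 65) and aromatic Cys staples. Read-out per 8-mer (and its reverse complement): E-score (rank-based enrichment, -0.5 to 0.5) and Z-score of median probe intensity.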
row,Sequence,PBM 8-mer E-score
1,GAACCAAC,0.0313 ± 0.051
2,GCTACGTA,0.0754 ± 0.075
3,TATATTCA,0.151 ± 0.15
4,TAATAACA,0.131 ± 0.0072
5,CACACGAA,0.272 ± 0.054
6,CAGCCGGG,-0.216 ± 0.054
7,ACATATAT,0.244 ± 0.04
8,TCGTGTAA,0.1 ± 0.05
9,CGTCCCGA,-0.209 ± 0.12
10,CTGTATGA,0.012 ± 0.079
11,GCATGTTA,0.266 ± 0.075
12,ATTATATC,0.247 ± 0.059
13,AGGTGTTA,0.0454 ± 0.019
14,CCTTTAGC,-0.065 ± 0.16
15,AAGGCTCT,-0.0744 ± 0.037
16,CACATGCA,0.305 ± 0.031
17,CTGCGTGC,-0.0949 ± 0.0091
18,AATTACAA,0.251 ± 0.026
19,TAATATTA,0.37 ± 0.026
20,ATCATGTC,0.186 ± 0.057
21,ATCATATG,0.233 ± 0.0053
22,ACGTGACC,0.298 ± 0.018
23,AATAACAG,0.17 ± 0.06
24,CATTCTAC,0.0976 ± 0.045
25,GAAAATGA,0.0385 ± 0.12

row,Sequence,PBM 8-mer E-score
1,ATGTGCGG,0.0139 ± 0.1
2,CGTTAACA,-0.00101 ± 0.057
3,GATACCAC,0.0906 ± 0.0058
4,GGTTAGGA,0.0556 ± 0.043
5,CAATAACA,0.193 ± 0.046
6,AAGGTGAC,-0.1212 ± 0.00044
7,CGTGTATA,0.266 ± 0.0089
8,AAGCTGGC,-0.176 ± 0.06
9,AATAAAAA,0.256 ± 0.11
10,CGTTCGAC,-0.123 ± 0.034
11,ACAATGCC,0.0109 ± 0.11
12,GACCCTGA,-0.121 ± 0.035
13,GCAACCAA,0.00549 ± 0.078
14,GAACAAGA,0.137 ± 0.095
15,ACCACGGA,-0.207 ± 0.0078
16,GTATTCAC,0.0929 ± 0.016
17,ATGACACC,0.159 ± 0.048
18,AGCCTGAC,-0.0941 ± 0.14
19,ATACCACG,0.255 ± 0.015
20,ACAGGAGA,0.0713 ± 0.014
21,CATGGTTA,0.2411 ± 0.0015
22,CCTTTTCA,0.245 ± 0.15
23,AACGCTCG,-0.131 ± 0.017
24,AACCACAC,0.173 ± 0.0082
25,ACTGCATA,0.0165 ± 0.043

row,Sequence,PBM 8-mer E-score
1,CAGAATAG,0.0142 ± 0.048
2,CGGCAGTA,-0.142 ± 0.064
3,GCGCTCTA,-0.19 ± 0.062
4,AACGTAAC,0.192 ± 0.0073
5,GTATGTTA,0.164 ± 0.091
6,AATGCATC,0.163 ± 0.044
7,CACATGTC,0.186 ± 0.026
8,CGAGGCCG,-0.243 ± 0.075
9,AAGCTGGA,-0.0702 ± 0.12
10,ATGACACG,0.298 ± 0.039
11,CGTTATAA,0.0918 ± 0.12
12,ACATCTCA,0.146 ± 0.089
13,CTACGGGA,0.0112 ± 0.028
14,CGTATGGA,-0.00324 ± 0.07
15,GGCAAGAA,0.127 ± 0.016
16,ACGGGCTC,-0.297 ± 0.085
17,ATAGCGGC,-0.135 ± 0.21
18,CCGTGTAA,-0.00838 ± 0.1
19,GGACCGAC,-0.168 ± 0.097
20,CATGTATC,0.185 ± 0.028
21,CGCGTGCA,0.285 ± 0.03
22,CCACGAGA,0.0679 ± 0.15
23,AGGTGGGA,0.0263 ± 0.046
24,AATGCTAG,-0.0447 ± 0.064
25,CAAATCAC,0.0214 ± 0.064

row,Sequence,PBM 8-mer E-score
1,TTACAAAA,0.225 ± 0.024
2,ATTAACAA,0.289 ± 0.057
3,ATTACCCA,0.146 ± 0.11
4,CCAACCGG,-0.267 ± 0.0078
5,CCCCCCGA,-0.154 ± 0.12
6,ACACGTGG,0.4934 ± 0.00068
7,CATAATGA,0.172 ± 0.059
8,AGGACGGG,-0.111 ± 0.0023
9,AAAACAGC,0.0957 ± 0.12
10,TTATATAA,0.256 ± 0.13
11,ACAAAACG,0.152 ± 0.068
12,ATAGAGTC,-0.13 ± 0.093
13,AACGAAGA,0.0931 ± 0.055
14,CCAGCAAC,-0.121 ± 0.011
15,GACCATGA,-0.0818 ± 0.059
16,TGAGATAA,0.116 ± 0.07
17,TATGGTAA,0.104 ± 0.1
18,ACTACAAG,-0.03 ± 0.032
19,CCGATCCC,-0.173 ± 0.033
20,CGGTGACA,-0.162 ± 0.13
21,AAGACTCT,0.0105 ± 0.12
22,AGATAATA,0.131 ± 0.045
23,ATCATGTG,0.264 ± 0.022
24,GATGAATA,0.272 ± 0.022
25,ATTATATA,0.125 ± 0.052

row,Sequence,PBM 8-mer E-score
1,GACTACAC,0.0803 ± 0.16
2,CAAGTAAC,0.0157 ± 0.17
3,ATATTACC,0.267 ± 0.029
4,AGTGGTGC,-0.0756 ± 0.066
5,GATTATAA,0.134 ± 0.066
6,ATACAAAC,0.212 ± 0.016
7,GCATGTCA,0.208 ± 0.011
8,AATGTCAA,0.0117 ± 0.23
9,ACGAAGTG,0.00194 ± 0.018
10,ACCTCTAT,-0.0733 ± 0.13
11,ACACATGG,0.357 ± 0.034
12,ATAAAACA,0.24 ± 0.0041
13,AGCTTCTC,0.118 ± 0.0033
14,AACGATCC,-0.124 ± 0.023
15,CGTGTCAA,0.0498 ± 0.015
16,GTTGATTA,0.2352 ± 0.0022
17,AATATTAT,0.285 ± 0.026
18,AGGTGCAT,0.139 ± 0.0098
19,CTATGGTC,-0.0873 ± 0.11
20,AGGTGGAT,0.0366 ± 0.1
21,ATGTGCAC,0.29 ± 0.059
22,AAGCATGT,0.277 ± 0.024
23,CCATTTTA,0.0902 ± 0.15
24,AACAATAC,0.236 ± 0.036
25,CACTCCAA,-0.103 ± 0.025

row,Sequence,PBM 8-mer E-score
1,ACGGGGTC,-0.061 ± 0.014
2,ACCACTCC,0.0165 ± 0.045
3,AATGATCC,-0.122 ± 0.097
4,AGGATCTG,-0.1 ± 0.11
5,CCATAGAA,0.0354 ± 0.028
6,CAAACGGC,-0.279 ± 0.026
7,ATCACCCC,0.117 ± 0.11
8,GCACGACA,-0.0608 ± 0.098
9,ACTCCGAT,-0.0923 ± 0.047
10,CAACCCTA,0.00074 ± 0.036
11,CCACGTGG,0.4957 ± 0.00063
12,GTTGTCTA,0.224 ± 0.094
13,CATGATGC,0.124 ± 0.073
14,ACAAAATC,0.106 ± 0.0076
15,GTGGCTCA,-0.0168 ± 0.037
16,CGCTGTCA,-0.225 ± 0.066
17,CCCGGAAG,-0.252 ± 0.034
18,CAATGCGC,0.0235 ± 0.012
19,ATCATCAC,0.0578 ± 0.072
20,AAGTGGCT,0.0496 ± 0.069
21,GCATTTTA,0.16 ± 0.072
22,CATGTGAG,0.226 ± 0.08
23,CACAATAC,0.204 ± 0.018
24,AGGTGACC,-0.1467 ± 0.00024
25,CAACCACG,0.301 ± 0.041

row,Sequence,PBM 8-mer E-score
1,GGATGATA,-0.00911 ± 0.064
2,TATGTTGA,0.233 ± 0.0055
3,AACATAAT,0.252 ± 0.011
4,GGACATCC,-0.188 ± 0.068
5,AGACGTGA,0.103 ± 0.038
6,GGTGTGCA,-0.0425 ± 0.051
7,GACCATCA,-0.057 ± 0.034
8,GTCATCAA,0.0407 ± 0.073
9,AGTGCAGA,0.0828 ± 0.16
10,CGTTCAGC,-0.266 ± 0.082
11,CCATGTAC,0.0683 ± 0.0021
12,ACGTTCGA,-0.101 ± 0.043
13,GATGTTTA,0.0913 ± 0.016
14,CATGCACG,0.186 ± 0.11
15,ATTTCGTC,0.242 ± 0.011
16,CCAATGGC,-0.126 ± 0.23
17,CACATGAG,0.0368 ± 0.07
18,CGTGTGTA,0.24 ± 0.067
19,TAGATTAA,0.154 ± 0.027
20,TCTACAAA,0.0553 ± 0.18
21,CACTATAA,-0.0318 ± 0.027
22,GGACCTCC,-0.149 ± 0.028
